Measured values published in PMC4336329 (PLoS ONE, 2015).
Among all 310,000 compounds or so, about 14,000 (4.5%) showed an effect of 50% or more. Effects have a minus sign here. The full list was thinned out, with strong results kept by preference.

Biological target: human ether-à-go-go-related gene (hERG) potassium channel (human, UniProt Q12809)
Assay: primary screen, population patch clamp on CHO cells stably expressing hERG; higher = less effect of the substance
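Further: peak tail current of the secondary pulse compared with the same well before compound.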

human ether-à-go-go-related gene (hERG) potassium channel, sequence (Q12809 whole entry, looked up): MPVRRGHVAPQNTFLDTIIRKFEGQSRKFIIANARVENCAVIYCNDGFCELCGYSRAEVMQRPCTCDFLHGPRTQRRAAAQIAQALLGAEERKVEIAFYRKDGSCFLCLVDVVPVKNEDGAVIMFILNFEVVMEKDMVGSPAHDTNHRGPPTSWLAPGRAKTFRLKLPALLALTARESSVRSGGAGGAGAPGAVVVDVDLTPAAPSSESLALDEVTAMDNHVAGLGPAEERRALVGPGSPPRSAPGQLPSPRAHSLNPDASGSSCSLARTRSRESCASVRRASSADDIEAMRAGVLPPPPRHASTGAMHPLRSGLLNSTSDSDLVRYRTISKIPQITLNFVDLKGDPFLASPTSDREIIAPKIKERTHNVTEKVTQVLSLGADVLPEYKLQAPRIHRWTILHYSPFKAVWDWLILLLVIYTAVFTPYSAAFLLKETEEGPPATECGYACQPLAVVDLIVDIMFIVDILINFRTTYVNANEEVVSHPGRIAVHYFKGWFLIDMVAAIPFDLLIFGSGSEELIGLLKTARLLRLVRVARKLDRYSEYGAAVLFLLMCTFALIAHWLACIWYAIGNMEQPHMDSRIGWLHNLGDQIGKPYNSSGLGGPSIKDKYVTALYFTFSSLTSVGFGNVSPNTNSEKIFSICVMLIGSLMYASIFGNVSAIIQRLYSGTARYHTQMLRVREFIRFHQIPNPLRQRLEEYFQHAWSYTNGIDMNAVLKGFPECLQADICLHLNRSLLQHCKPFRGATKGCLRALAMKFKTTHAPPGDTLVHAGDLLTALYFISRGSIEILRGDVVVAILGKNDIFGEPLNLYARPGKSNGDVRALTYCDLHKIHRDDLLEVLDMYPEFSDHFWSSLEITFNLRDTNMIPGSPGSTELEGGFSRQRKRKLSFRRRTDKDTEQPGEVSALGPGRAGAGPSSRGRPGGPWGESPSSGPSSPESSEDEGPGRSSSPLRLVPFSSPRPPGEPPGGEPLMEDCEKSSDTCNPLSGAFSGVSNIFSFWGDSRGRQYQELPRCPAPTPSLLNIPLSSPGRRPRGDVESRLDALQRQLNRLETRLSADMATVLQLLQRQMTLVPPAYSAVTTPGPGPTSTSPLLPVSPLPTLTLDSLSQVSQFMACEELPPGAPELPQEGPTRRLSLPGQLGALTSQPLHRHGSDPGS

| SMILES | hERG current change (%, negative = inhibition) at 10uM |
| --- | --- |
| Cc1ccc(C)c(N2CCN(C(=O)c3ccc4nc(-c5ccco5)c(-c5ccco5)nc4c3)CC2)c1 | 21.1% |
| Oc1ccc(N2CCN(c3ccnc4cc(Cl)ccc34)CC2)cc1 | -22.7% |
| CCOC(=O)c1cc(NC(=O)CN2CCCC2)cc(C(=O)OCC)c1 | -16.2% |
| COC(=O)c1ccc(NC(=O)c2ccc3nc(C)sc3c2)cc1 | 15.8% |
| Cc1ccc2c(c1)N(C(=O)CCC(=O)NCCCN(C)Cc1ccccc1)CCO2 | -68.3% |
| COC(=O)CSc1nsc(SCC(=O)OC)c1C#N | 5.34% |
| CN(CCOc1ccccc1)C(=O)c1ccc(N2CCCC2)c([N+](=O)[O-])c1 | -27.5% |
| O=C(NC1CCCN(CCc2ccccc2)C1)C1CCCC1 (stereo not shown) | -36.7% |
| COc1ccc(-c2nnc3sc(-c4ccco4)nn23)cc1OC | 3.81% |
| Cc1cccc2cc(CN(CC3CCCO3)C(=O)c3cccnc3)c3nnnn3c12 (stereo not shown) | -5.82% |
| Cc1sc2ncnc(N3CCN(CCOc4ccc(Cl)cc4)CC3)c2c1C | -9.02% |
| CCN1CCN(Cc2ccccc2NC(=O)Nc2ccc(C)cc2)CC1 | -0.992% |
| O=C(OCC(=O)c1c[nH]c2ccccc12)c1cc2ccccc2cc1O | 1.38% |
| O=c1c2[nH]c3ccc(F)cc3c2ncn1CCCN1CCOCC1 | -31.3% |
| CC(=O)Nc1ccc(S(=O)(=O)NNC(=S)NCc2ccco2)cc1 | 12.1% |
| Oc1c(C(c2cccs2)N2CCN(c3ccc(F)cc3)CC2)sc2ncnn12 (stereo not shown) | -66% |
| COc1ccc(NC(=O)N2CCCC2)cc1OC | -10.2% |
| Cc1cccc(-n2c(-c3ccccc3)c[nH]c2=S)c1C | 14.6% |
| CCOC(=O)C1CCCN(S(=O)(=O)c2cn(C)c(=O)n(C)c2=O)C1 (stereo not shown) | 12.8% |
| COc1ccc2c(C(=O)c3ccc(C)cc3)n(Cc3ccc(C(N)=O)cc3)[n+]([O-])c2c1 | -12.5% |
| O=C(c1ccc(N2CCCCC2)c([N+](=O)[O-])c1)N1CCOCC1 | -22.6% |
| Cc1[nH]c2ccc(OC(F)(F)F)cc2c1CCNCc1ccc(Cl)cc1.O=C(O)C(=O)O | -34.5% |
| c1ccc(C2=Nc3cccnc3C(c3ccccc3)=NN2)cc1 | 15.9% |
| O=C(O)c1ccccc1-c1nc2ccccc2c(=O)n1O | 14.9% |

| SMILES | hERG current change (%, negative = inhibition) at 10uM |
| --- | --- |
| O=C(C1CCCC1)N1CCC(CO)(Cc2ccccc2Cl)CC1 | -44.3% |
| COCC1CCCN(Cc2cn(-c3ccccc3)nc2-c2ccc3c(c2)OCO3)C1 (stereo not shown) | -65.7% |
| CCOC(=O)C1CSC(CC(=O)Nc2ccc(OC(F)(F)F)cc2)C(=O)N1 (stereo not shown) | -56.3% |
| CCOc1ccc(CCNC(=O)CN(C)S(=O)(=O)c2cccc3nsnc23)cc1OCC | -9.79% |
| O=C(c1cc(Cl)ccc1[N+](=O)[O-])n1cnc2ccccc21 | -11.9% |
| COCCn1c(SCCN2CCOCC2)nc2c1c(=O)[nH]c(=O)n2C | 14.2% |
| Cc1cc([N+](=O)[O-])nn1CC(=O)Nc1c(C)n(C)n(-c2ccccc2)c1=O | 18.4% |
| COc1ccc(OC)c(/C=C2\S/C(=N/NC(=O)c3ccc4ccccc4c3)NC2=O)c1 | 16.5% |
| COc1ccc(NC(=O)C(F)(F)F)cc1OC | 15.1% |
| CCNC(=S)N1CCCC(c2nc3ccc(C)cc3[nH]2)C1 (stereo not shown) | -2.45% |
| CCC/C(=N\NC(=O)C1CC1)c1ccccc1 | -2.21% |
| CCc1cccc(C)c1NC(=O)CN(C)S(=O)(=O)c1ccc(-c2ccc(=O)[nH]n2)s1 | -55.3% |
| Cc1ccc(NC(=S)N(CCCN2CCOCC2)Cc2ccccn2)cc1 | -22.8% |
| COCCN(C(=S)Nc1cccc(C)c1)C(C)c1cccnc1 (stereo not shown) | -4.61% |
| O=c1oc2ccccc2c2c1ncn2CCN1CCOCC1 | -8.76% |
| Cn1c(=O)[nH]c(=O)c2c1nc(CN1CCOCC1)n2Cc1ccccc1 | -15.7% |
| COCC(C)NCc1cccc2ccccc12.O=C(O)C(=O)O (stereo not shown) | -0.173% |
| CNC(=O)NC(=O)COC(=O)c1cccc(S(=O)(=O)N2CC3(C)CC2CC(C)(C)C3)c1 (stereo not shown) | -14.4% |
| CN1/C(=C\C(=S)NC(=O)c2cccc(Br)c2)C(C)(C)c2ccccc21 | -7.85% |
| CC1CCN(CCCNC(=O)C2CCC(CNS(=O)(=O)c3ccccc3)CC2)CC1 (stereo not shown) | 5.02% |
| CCOC(=O)C1(Cc2cccc(OC)c2)CCN(C(C)COC)CC1 (stereo not shown) | 5.9% |
| CCCN(CC(=O)Nc1ccccc1C)C(=O)COc1c(C)cccc1C | -4.72% |
| CCOC(=O)c1ccc(N2C(=O)c3n[nH]c(C)c3C2c2ccco2)cc1 (stereo not shown) | -5.29% |
| Cc1ccc(C2=NOC(C)(c3nnc(Cc4ccccc4)o3)C2)cc1 (stereo not shown) | -15.2% |

| SMILES | hERG current change (%, negative = inhibition) at 10uM |
| --- | --- |
| Cc1cc(C)nc(NC(=O)Cc2ccc([N+](=O)[O-])cc2)c1 | -67.9% |
| O=C(c1ccc(CS(=O)Cc2cccc(Cl)c2)o1)N1CCN(C2CCCCC2)CC1 (stereo not shown) | -16.5% |
| CC1CCN(C(=O)COC(=O)c2cc([N+](=O)[O-])ccc2N2CCOCC2)CC1 | -15% |
| NC(=O)c1ccccc1NC(=O)/C=C/c1c(Cl)cccc1Cl | -31.3% |
| COc1ccc(-c2nc(CS(=O)CC(=O)NC3CCCC3)c(C)o2)cc1 (stereo not shown) | -16.4% |
| CCN1CCN(c2c(C(=O)c3ccc(OC)cc3)cnc3ccccc23)CC1 | -80.3% |
| N#CC1(c2ccccc2)CCC(NCCc2ccccc2)CC1.O=C(O)C(=O)O (stereo not shown) | -69.5% |
| Cc1cc(NC(=S)N(CCN2CCOCC2)Cc2ccccc2F)ccc1Cl | 24.1% |
| CC(C)Cc1ccc([C@H](C)C(=O)O)cc1 | 7.11% |
| CCOc1ccccc1N(CC(=O)NC1CCCCC1)C(=O)CNC(=O)c1ccco1 | 8.1% |
| CCOC(=O)COc1cc(OCC(=O)OCC)c2c(=O)cc(-c3ccccc3)oc2c1 | -62.6% |
| COc1ccc(C(=O)C2CCCN(Cc3cn[nH]c3-c3ccccc3)C2)cc1OC (stereo not shown) | -74% |
| COC(=O)c1cc(NS(=O)(=O)c2cccc(Cl)c2)ccc1N1CCOCC1 | 2.66% |
| CCOC(=O)N1CCN(C(=O)c2ccc(Oc3ccc([N+](=O)[O-])cc3)cc2)CC1 | -68.3% |
| CN(Cc1nc(Cc2cccc(C(F)(F)F)c2)no1)C1CC(C)(C)NC(C)(C)C1 | -12.3% |
| CCCNC(=O)/C(C#N)=C1\N=C(NC(=O)c2ccco2)c2ccccc21 | -44.6% |
| CCOC(=O)C1CCN(Cc2ccc(OCc3ccccc3)cc2)CC1.O=C(O)C(=O)O | -62% |
| CN(Cc1ccc(N(C)C)cc1)C(=O)c1cc2ccccc2o1 | -18.5% |
| Cc1cc(Cn2nc(C(=O)NCc3cccc(Br)c3)cc2-c2ccccc2)on1 | -20.3% |
| CCCn1ncc(CN2CCC(n3nccc3NC(=O)CCc3ccccc3)CC2)c1C | -26.2% |
| O=C(COc1ccccc1)OCc1cc(-c2ccco2)on1 | 5.99% |
| O=c1[nH]c(CSc2nc3ccccc3[nH]2)nc2c1cnn2-c1ccccc1 | -17.6% |
| CCN(CC)CCCNC(=O)C1CCC(CNS(=O)(=O)c2c(C)cc(C)cc2C)CC1 (stereo not shown) | -13.5% |
| O=C(CSc1nnc2ccc(-c3ccncc3)nn12)Nc1ccc(F)cc1 | -63.2% |

| SMILES | hERG current change (%, negative = inhibition) at 10uM |
| --- | --- |
| CCCNC(=S)NC1CC2CCCC(C1)N2Cc1ccc(F)cc1 (stereo not shown) | -60.6% |
| O=C(Nc1ccc(Oc2ccccc2)nc1)C1CCN(Cc2ccccc2)CC1 | -54.9% |
| C=C(C)CCC1(C)NC(=O)N(c2ccccc2)N1 (stereo not shown) | -4.03% |
| CC/C(O)=C1\C(=O)CC(c2ccccc2)CC1=NCCC(=O)O (stereo not shown) | 15.6% |
| O=C(/C=C/c1ccc(Cl)cc1)N1CCN(c2ccccn2)CC1 | -32.3% |
| CSCCC(=O)N1CCCC(N(C)CCc2ccccc2)C1 (stereo not shown) | -56.8% |
| CC1CCC(NCCNC(=O)c2ccco2)CC1 (stereo not shown) | 11.8% |
| O=C(CCSc1ccc(Cl)cc1)N1CCN(c2ccc(O)cc2)CC1 | -23.8% |
| Cc1c(C#N)c(NC(=O)CCl)n(Cc2cccs2)c1C | -11.4% |
| CCOC(=O)C(CCCOc1cccc(OC)c1)C(=O)OCC | -14.9% |
| CCCCn1cnc2c([nH]c3ccccc32)c1=O | 15.7% |
| CCN(CC(=O)Nc1c(F)cccc1F)C(=O)CCC(=O)c1ccc(F)cc1 | -12.1% |
| CCOc1ccccc1-n1nnnc1SCC(=O)NCC1(N2CCOCC2)CCCCC1 | -67.7% |
| CCN1CCN(C(=O)CCNC(=O)Cn2ccc3ccccc3c2=O)CC1 | 13.9% |
| O=C1N[C@@H](Cc2cn(S(=O)(=O)c3ccccc3)c3ccccc23)C(=O)N[C@H]1Cc1ccccc1 | 14.9% |
| CCc1cccc(NS(=O)(=O)c2c(C)[nH]c(=O)[nH]c2=O)c1 | 20.8% |
| Cc1occc1-c1nnc(SCC(=O)NCC2CCCO2)n1C (stereo not shown) | -2% |
| COc1ccc(CCN(C)CC(=O)Nc2c(C)cc(C)cc2C)cc1OC.Cl | 4.26% |
| O=P(Oc1ccccc1)(Oc1ccccc1)c1ccccc1 | -21.8% |
| c1ccc(-c2nc3ccccc3s2)nc1 | 4.67% |
| CCOC(=O)c1cnc2ccc(OCC)cc2c1NCc1ccccc1 | -40.3% |
| N#Cc1ccc(N2CCNCC2)c(F)c1 | -69% |
